{
  "source": "PubChem BioAssay (NCATS)",
  "note": "Results filed as inconclusive are left out. Where a call stands in place of a potency, no number is given. The source made the active and inactive calls. Calls come from the whole dose curve; as a rule, active = well fitted inhibition curve with a large enough effect; inconclusive = small, poorly fitted or top-dose-only effect; inactive = flat fitted curve, though single readings scatter. Potency is the fitted concentration of half-maximal effect.",
  "data": [
    {"molecular_target": "Voltage-gated inwardly rectifying potassium channel KCNH2 (Homo sapiens) (UniProt Q12809)", "sequence (Q12809 whole entry, looked up)": "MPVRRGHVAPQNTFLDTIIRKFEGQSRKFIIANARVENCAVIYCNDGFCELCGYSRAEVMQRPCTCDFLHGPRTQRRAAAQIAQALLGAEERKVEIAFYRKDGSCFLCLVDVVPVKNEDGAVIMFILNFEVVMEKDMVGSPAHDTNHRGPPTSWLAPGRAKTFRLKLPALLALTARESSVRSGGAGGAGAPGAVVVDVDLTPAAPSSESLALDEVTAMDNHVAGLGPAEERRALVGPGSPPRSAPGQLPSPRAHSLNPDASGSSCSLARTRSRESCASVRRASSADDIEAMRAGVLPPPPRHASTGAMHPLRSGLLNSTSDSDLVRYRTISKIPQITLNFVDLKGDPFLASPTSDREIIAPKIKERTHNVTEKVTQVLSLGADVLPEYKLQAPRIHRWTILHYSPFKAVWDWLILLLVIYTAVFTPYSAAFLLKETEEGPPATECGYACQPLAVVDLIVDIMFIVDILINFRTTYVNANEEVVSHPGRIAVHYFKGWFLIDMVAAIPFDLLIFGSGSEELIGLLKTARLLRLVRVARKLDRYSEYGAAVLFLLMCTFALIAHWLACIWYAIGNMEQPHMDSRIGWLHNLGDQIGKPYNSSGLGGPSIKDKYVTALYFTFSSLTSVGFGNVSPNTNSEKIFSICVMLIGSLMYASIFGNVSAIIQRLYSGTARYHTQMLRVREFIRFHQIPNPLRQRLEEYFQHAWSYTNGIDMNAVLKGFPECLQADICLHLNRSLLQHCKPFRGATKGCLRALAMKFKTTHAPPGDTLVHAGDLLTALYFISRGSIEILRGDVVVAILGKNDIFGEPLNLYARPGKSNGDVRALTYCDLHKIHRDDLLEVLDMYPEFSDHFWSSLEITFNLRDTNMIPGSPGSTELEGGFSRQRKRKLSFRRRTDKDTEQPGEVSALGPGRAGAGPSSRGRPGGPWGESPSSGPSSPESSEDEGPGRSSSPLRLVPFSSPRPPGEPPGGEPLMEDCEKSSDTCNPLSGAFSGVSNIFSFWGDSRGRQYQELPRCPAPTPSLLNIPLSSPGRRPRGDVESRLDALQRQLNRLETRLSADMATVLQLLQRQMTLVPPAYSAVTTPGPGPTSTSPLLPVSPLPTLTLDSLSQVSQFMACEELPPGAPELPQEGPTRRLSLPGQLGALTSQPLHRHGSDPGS", "assay": "qHTS Assay for Small Molecule Inhibitors of the Human hERG Channel Activity (AID 588834);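 note: lower thallium flux fluorescence means stronger hERG block; nearly all actives have a fitted effect of over 50% in size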", "conditions": "U2OS BacMam hERG, FluxOR thallium flux fluorescence; series mostly up to 46.1 µM", "source_text": "NIH Chemical Genomics Center [NCGC]\nNational Institutes of Environmental Health Sciences [NIEHS]\nNational Toxicology Program [NTP]\nWe have developed a 1536-well cell-based assay for quantitative high throughput screening (qHTS) to determine in vitro hERG channel blockage as a measure of cardio toxicity with small molecules. This particular assay uses the U2OS cell line which is derived from human osteosarcoma.\nNCGC Assay Protocol Summary:\nHERG assay (FluxORTM thallium flux assay) was initially developed by Invitrogen/Molecular Probes, and then miniaturized into 1536-well plate in a homogeneous format by NCGC. This assay measures the activity of potassium channel using thallium dye (FluxOR) flux as surrogate measurement for potassium into the cells with a FDSS-7000 kinetic plate reader (Hamamatsu Corp., Hamamatsu City, Japan). The hERG ion channel is transduced into mammalian cells (U2OS) using a baculovirus (Bacmam) construct harboring the hERG K+ ion channel. So far we screened LOPAC1280 library (Sigma), the NTP collection of 1408 compounds, and the NCGC Pharmaceutical Collection (NPC), in which many well defined HERG blockers are present. The rank order potencies of many of these compounds are similar to that of other HERG assays (membrane potential, Rb+ flux, patch clamp, etc). This quick and homogeneous assay is also found to be sensitive, specific, and robust.\nUsing the FluxORTM thallium flux assay, the activity of potassium channel using thallium dye (FluxOR) flux as surrogate measurement for potassium into the cells was measured in the U2OS cell line transduced with hERG K+ ion channel using a baculovirus (Bacmam) using Opti-MEM medium (Invitrogen) containing 2% fetal calf serum (FCS, HyCone) following loading buffer addition, compound treatment for around 10 minutes and finally adding stimulation buffer. The assay was performed in black clear Kalypsys 1536-well plates. In the screen, Astemizole was used as positive controls. Library compounds were measured for their ability to cause hERG channel blockage in the cell line, as reflected by a decrease in fluorescence intensity, in a concentration-dependent manner. […] AC50 values were determined from concentration-response data modeled with the standard Hill equation.\nqHTS protocol for hERG-U2OS cellular assay\n[Step] [Parameter] [Value] [Description]\n1. Day 1: Replace medium in 70-80% confluent T225 flask with 2.5 mL of hERG-BacMam virus plus 12.5 mL of phosphate buffered saline (PBS) (corresponding roughly to a multiplicity of infection ratio of 100 virus particles/cell)\n2. Incubation: 4 hrs @ room Temperature in Dark\n3. Reagent; Remove virus; wash once with 25 ml DPBS\n4. Reagent; 35 ml culture medium\n5. Incubation; 37 °C overnight\n6. Day2: Reagent; 3 uL; 2000 U2OS cells/well\n7. Time; 4 hr; 37 °C incubation\n8. Loading buffer; 1 uL; 0.7X;\n9. Incubation: 1hr @ RT in Dark.\n12. Time; 10min; 37 °C incubation\n13. Read fluorescence Intensity on FDSS for 10 Sec with 1 sec interval\n14. Reagent; 1 uL; stimulation buffer\n15. Read fluorescence Intensity on FDSS for 2 min with 1 sec interval\n16. Detection; Fluorescence Intensity; FDSS", "values": [
      {"smiles": "C[N+](C)(C)CC[N+]1(C)Cc2c(Cl)c(Cl)c(Cl)c(Cl)c2C1", "Potency": "inactive"},
      {"smiles": "Cc1cccc(C(=O)O)c1O", "Potency": "inactive"},
      {"smiles": "C[N+](C)(C)CC(O)CC(=O)[O-]", "note": "(stereo not given)", "Potency": "inactive"},
      {"smiles": "Cc1c(N(C)C)c(=O)n(-c2ccccc2)n1C", "Potency": "inactive"},
      {"smiles": "NC(=O)NS(=O)(=O)c1ccc(N)cc1", "Potency": "inactive"},
      {"smiles": "c1ccc2[nH]ccc2c1", "Potency": "inactive"},
      {"smiles": "O=C1C(c2[nH]c3ccccc3c2O)=Nc2ccccc21", "Potency": "inactive"},
      {"smiles": "CC(C)(C)C(=O)OCOC(=O)[C@@H]1N2C(=O)[C@@H](NC(=O)[C@H](N)c3ccccc3)[C@H]2SC1(C)C", "Potency": "inactive"},
      {"smiles": "NC(=O)CC[C@@H](N)C(=O)O", "Potency": "inactive"},
      {"smiles": "C[C@@H](N)C(=O)O", "Potency": "inactive"},
      {"smiles": "CC(O)CCCCn1c(=O)c2c(ncn2C)n(C)c1=O", "note": "(stereo not given)", "Potency": "inactive"},
      {"smiles": "NC(=O)N[C@@H](CCC(=O)O)C(=O)O", "Potency": "inactive"},
      {"smiles": "COc1ccc(Cc2cnc(N)nc2N)cc1OC", "Potency": "inactive"},
      {"smiles": "Cc1ccc(C(C)C)c(O)c1", "Potency": "inactive"},
      {"smiles": "CCCCCCCCCCCCCCCCCCO", "Potency": "inactive"},
      {"smiles": "CC(=O)Oc1cccc(O)c1", "Potency": "inactive"},
      {"smiles": "OCC(O)CS", "note": "(stereo not given)", "Potency": "inactive"},
      {"smiles": "FC(F)(F)C(Cl)Br", "note": "(stereo not given)", "Potency": "inactive"},
      {"smiles": "CC(=O)OCC(=O)[C@@]1(O)CC[C@H]2[C@@H]3CCC4=CC(=O)C=C[C@]4(C)[C@@]3(F)[C@@H](O)C[C@@]21C", "Potency": "inactive"},
      {"smiles": "OCc1ccc(Cl)cc1Cl", "Potency": "inactive"},
      {"smiles": "O=C1c2ccccc2C(=O)C1c1ccc(Br)cc1", "Potency": "inactive"},
      {"smiles": "CN1C(C)(C)CCCC1(C)C", "Potency": "inactive"},
      {"smiles": "CCCCCCCCCCCCCCCCN", "Potency": "inactive"},
      {"smiles": "Nc1ccc(C(=O)Oc2ccccc2)c(O)c1", "Potency": "inactive"},
      {"smiles": "Cc1c(Cn2ccnc2)c2ccccc2n1CCC(=O)O", "Potency": "inactive"},
      {"smiles": "Cc1c(NC(C)C)c(=O)n(-c2ccccc2)n1C", "Potency": "inactive"},
      {"smiles": "O=c1[nH]c(=O)c2ccccc2o1", "Potency": "inactive"},
      {"smiles": "NS(=O)(=O)c1cc(-c2nn[nH]n2)c(NCc2cccs2)cc1Cl", "Potency": "inactive"},
      {"smiles": "CC(=O)[C@@]1(O)CC[C@H]2[C@@H]3C[C@H](C)C4=CC(=O)C=C[C@]4(C)[C@@]3(F)[C@@H](O)C[C@@]21C", "Potency": "inactive"},
      {"smiles": "NC(=O)NC1NC(=O)NC1=O", "note": "(stereo not given)", "Potency": "inactive"},
      {"smiles": "CN1CCCN=C1COC(=O)C(O)(c1ccccc1)C1CCCCC1", "note": "(stereo not given)", "Potency": "2820 nM (active)"},
      {"smiles": "O=C(O)C(S)C(S)C(=O)O", "note": "(stereo not given)", "Potency": "inactive"},
      {"smiles": "C=CCSCC1Nc2cc(Cl)c(S(N)(=O)=O)cc2S(=O)(=O)N1", "note": "(stereo not given)", "Potency": "inactive"},
      {"smiles": "COc1nccnc1NS(=O)(=O)c1ccc(N)cc1", "Potency": "inactive"},
      {"smiles": "O=C(Cn1ccnc1[N+](=O)[O-])NCc1ccccc1", "Potency": "inactive"},
      {"smiles": "C[N+]1(C)CCCC(OC(=O)C(O)(c2ccccc2)c2ccccc2)C1", "note": "(stereo not given)", "Potency": "inactive"},
      {"smiles": "CC(=O)N[C@H]1[C@H]([C@H](O)[C@H](O)CO)OC(C(=O)O)=C[C@@H]1N=C(N)N", "Potency": "inactive"},
      {"smiles": "CC(=O)N1C[C@H](O)C[C@H]1C(=O)O", "Potency": "inactive"},
      {"smiles": "O=C(O)Cn1c(C(=O)Nc2nc(-c3ccccc3Cl)cs2)cc2ccccc21", "Potency": "inactive"},
      {"smiles": "CCc1nnc(NS(=O)(=O)c2ccc(N)cc2)s1", "Potency": "inactive"}
    ]}
  ]
}
